Compounds without any hit were thinned out: in the full panel of roughly 83,000, 20% have a hit.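 Note: values are percent growth. 100 is the growth of untreated cells, values between 100 and 0 indicate rising inhibition; between -100 and 0 indicates cell death.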 Unmarked numbers belong to inactive results. Activity calls are given as the source filed them. How the source made its calls: active means growth percent below 10; inactive means the rest.

This passage reports growth results from PubChem BioAssay (NCI).

The subject of one test is HL-60(TB) leukemia. Briefly: NCI-60 one-dose screen, 48 h (100 = growth as untreated, 0 = no growth, -100 = all killed). The note with it: 10 µM unless noted.
Another test relates to MDA-MB-468 breast. The description is as above. The note with it: 10 µM unless noted.

With `Clc1ccc(-c2ccc(OCCCN3CCN(c4ccncc4)CC3)cc2)cc1`, the growth in the test on HL-60(TB) leukemia is -13.9% (active). On the same count and under the same terms, the figure for `O=c1[nH]c2ccccc2cc1CSc1ccc(Nc2nccc(-c3ccc4c(c3)OCO4)n2)cc1` is 97.4%; for `COc1ccc(C(=O)c2cc(C(C)=O)c3c(C)cc(C)cn23)cc1` it is 78%.

In the case of `CN(CCSSCCN1CCOCC1)C(=O)Oc1cc2c(c3ccccc13)[C@H](CCl)CN2C(=O)c1cc2cc(OCCCN3CCC3)ccc2[nH]1`, in the test with HL-60(TB) leukemia, the growth was -45.8% (active). Consider `CC1(c2ccccc2)NC(=O)N(CC(=O)Nc2ccc(C(=O)/C=C/c3ccc(Cl)cc3)cc2)C1=O` (centres undefined), for which the growth with HL-60(TB) leukemia was -27.7% (active). On the same count and under the same terms, in the case of `N#Cc1ccc(-c2nn(-c3ccc(C(=O)O)cc3)cc2CNc2cc(Cl)cc(C(F)(F)F)c2)cc1` it was 7.71% (active). Same read-out and setting: in the case of `CCOP(=O)(OCC)O[C@H]1CCC(=O)[C@@H]2[C@H]1[C@H]1C[C@@H]3[C@@]4(C)CCCC(C)(C(=O)OC)[C@@H]4CC[C@@]23C=C1C(C)C` (some centres undefined) it was 36.4%. On the same count and under the same terms, in the case of `COc1ccc(C(=O)/C=C/c2ccc3c(c2)OCCO3)cc1S(N)(=O)=O` it was 95.1%. With `O=NNc1ccccn1`, the growth in the test with MDA-MB-468 breast was 78.5%.
